Screens as filed in PubChem.
KB-V1 cytotox: KB-V1 MDR subline cytotoxicity; KB-V1 MDR cells viability, CellTiter-Glo, 72 h; hit rate 3.4% among 400,000; AID 1347076; Potency, µM (series often up to 46.1 µM), usual class: cytotoxic; also: nearly all actives have a fitted effect of over 60% in size
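KB-V1 MDR subline cells in DMEM (phenol-red free, 10% FBS) exposed to compounds in qHTS concentration series for 72 h at 37 degrees C. Viability read by CellTiter-Glo luminescence; concentration-effect curves fitted after normalization and correction.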
HT1080-NT tox: kills 2HG-producing HT-1080-NT fibrosarcoma cells | HT-1080-NT fibrosarcoma viability, CellTiter-Glo ATP luminescence, 48 h | AID 686970 | hit rate 1.6% among 360,000 | Potency, µM (series often up to 46.1 µM), for inactives: at the top dose activity, negative = less viability, most hits filed as cytotoxic;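 also: NT is the 2HG producing partner of a matched IDH1 knockdown line; 0% = DMSO-treated cells and -100% = media-only wells without cells; nearly all actives have a fitted effect of over 55% in size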
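Compounds were tested in concentration-response format on HT-1080-NT cells for 48 hours at 37 degrees C. Cell viability came from CellTiter-Glo luminescence; curves were classified by r2, response magnitude and activity.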
TDP1 cell CPT: DT40-hTDP1 cell growth loss with CPT | chicken DT40 Tdp1-/-;hTDP1 cells + 20 nM CPT, ATP luminescence, 48 h | Potency, µM (doses to about 46.2 µM), for the others: at the top dose activity change, negative = growth inhibition, actives largely listed as inhibitors | hit rate 12% among 420,000 | AID 686979; also: nearly all actives have a fitted effect of over 55% in size
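Chicken DT40 Tdp1-/- cells complemented with human TDP1, 400 cells/well, exposed to compounds plus 20 nM camptothecin for at least 48 h at 37 C; viability read as ATP content by CellTiter-Glo luminescence.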
TDP1 cell noCPT: qHTS for Inhibitors of human tyrosyl-DNA phosphodiesterase 1 (TDP1): qHTS in cells in absence of CPT; Potency, µM (titrated, usually from 46.2 µM), for the others: at the highest dose activity change, negative = growth inhibition, hits mostly inhibitors; AID 686978, 2013; DT40 Tdp1-/- hTDP1 cells, no CPT, ATP luminescence, 48 h; hit rate 15% among 420,000; also: nearly all actives have a fitted effect of over 55% in size
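Growth kinetics read by CellTiter-Glo luminescence after ≥48 hr at 37 °C. Cells: DT40 Tdp1-/- stably carrying human TDP1, 400 per well, compound exposure in the absence of CPT (DMSO vehicle).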
KB-3-1 tox: KB-3-1 parental cell cytotoxicity. KB-3-1 viability, CellTiter-Glo ATP luminescence, 72 h. Potency, µM (doses to about 46.1 µM), usual class: cytotoxic. hit rate 1.4% among 400,000; also: nearly all actives have a fitted effect of over 60% in size
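Here the drug-naive KB-3-1 line serves as comparator for MDR sub-line selectivity; cells received compound titrations, 72 h at 37 °C, then CellTiter-Glo readout.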
HT1080 IDH1KD tx: toxicity to HT-1080 IDH1 knockdown cells (counter line); hit rate 2% among 360,000; Potency, µM (doses to about 46.1 µM), for inactives: top-dose activity, negative = toxicity, actives largely listed as cytotoxic; AID 686971; HT-1080 IDH1 knockdown viability, ATP luminescence, 48 h;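 also: 0% = DMSO wells and -100% = cell-free medium wells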
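% activity derives from luminescence (CellTiter-Glo), normalised to DMSO and no-cell wells. HT-1080-IDH1KD cells, 750/well, had 48 h compound exposure at 37 °C.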
Active calls of the source: *. This is a sample that favours compounds with a hit; in the whole collection about 19% have one here. Calls follow the shape of the dose curve; as a rule, active = well fitted curve in the direction sought with a large enough effect; inconclusive = small, poorly fitted or top-dose-only effect, or another doubt; inactive = no such curve, though single readings can be large; an effect the other way counts as inactive or inconclusive. Unless noted, % is scaled to controls: 0 for no effect and ±100 for the full control effect; potency is read from the fitted curve at half-maximal effect.

How did CCOc1ccc(S(=O)(=O)N2CCCCC2)cc1NC(=O)Cc1cccs1 do in these assays?
KB-V1 cytotox: 23µM*; HT1080-NT tox: -4%; TDP1 cell CPT: inconclusive; TDP1 cell noCPT: 18µM*; KB-3-1 tox: inactive; HT1080 IDH1KD tx: -3%

Results for CCOC(=O)c1ccc(NS(=O)(=O)c2ccc3c(c2)CCN3C(=O)CC)cc1 ?
KB-V1 cytotox: inactive; TDP1 cell CPT: 13µM*; TDP1 cell noCPT: inconclusive; KB-3-1 tox: inactive

Results for COc1cccc(-c2cc(NC=O)c3ncc(-c4cc(OC)c(OC)c(OC)c4)n3c2)c1 ?
KB-V1 cytotox: 2.1µM*; HT1080-NT tox: inconclusive; TDP1 cell CPT: 0.52µM*; TDP1 cell noCPT: 0.58µM*; KB-3-1 tox: 1µM*; HT1080 IDH1KD tx: inconclusive

How did Cc1nc2ncnn2c(C)c1CCC(=O)NCc1cccc(Cl)c1 do in these assays?
KB-V1 cytotox: inactive; TDP1 cell CPT: 15%; TDP1 cell noCPT: -3%; KB-3-1 tox: inactive

Results for CCN(CC)CCN(C)C(c1cc2ccccc2o1)c1nnnn1C(C)(C)C (configuration not stated) ?
KB-V1 cytotox: inconclusive; HT1080-NT tox: 0%; TDP1 cell CPT: inconclusive; TDP1 cell noCPT: inconclusive; KB-3-1 tox: inactive; HT1080 IDH1KD tx: -12%

Results for O=C(Cn1ccc(=O)[nH]c1=O)c1ccc([N+](=O)[O-])o1 ?
KB-V1 cytotox: inactive; HT1080-NT tox: inconclusive; TDP1 cell CPT: 5.2µM*; TDP1 cell noCPT: 2.1µM*; KB-3-1 tox: inactive; HT1080 IDH1KD tx: inconclusive

What do the screens show for `COc1ccc(S(=O)(=O)N2CCN(C(c3ccccc3)c3ccccc3)CC2)cc1NC(C)=O`?
KB-V1 cytotox: inactive; HT1080-NT tox: -2%; TDP1 cell CPT: inconclusive; TDP1 cell noCPT: -13%; KB-3-1 tox: inactive; HT1080 IDH1KD tx: -2%

What do the screens show for `CCOC(=O)c1c(Nc2ccc(OCC)cc2)nnc(-c2ccccc2)c1-c1ccccc1`?
KB-V1 cytotox: inactive; TDP1 cell CPT: 15µM*; TDP1 cell noCPT: 21µM*; KB-3-1 tox: inactive

What do the screens show for `COc1ccc(-c2nc3c(=O)n(C)c(=O)nc-3n(C)n2)cc1`?
KB-V1 cytotox: 4.6µM*; TDP1 cell CPT: 0.089µM*; TDP1 cell noCPT: 0.45µM*; KB-3-1 tox: 0.65µM*

Results for O=[N+]([O-])c1cc(/C=N/N2CCN(C3c4ccccc4-c4ccccc43)CC2)ccc1Cl ?
KB-V1 cytotox: inconclusive; HT1080-NT tox: -1%; TDP1 cell CPT: -11%; TDP1 cell noCPT: inconclusive; KB-3-1 tox: 21µM*; HT1080 IDH1KD tx: 22%

Results for COc1ccc(-c2nc(SCC(=O)NC3CCCC3)c(-c3ccccc3)[nH]2)cc1OC ?
KB-V1 cytotox: inactive; TDP1 cell CPT: inconclusive; TDP1 cell noCPT: inconclusive; KB-3-1 tox: inactive

What do the screens show for `O=C(COC(=O)COc1ccccc1)NCc1ccco1`?
KB-V1 cytotox: inactive; HT1080-NT tox: 14%; TDP1 cell CPT: 5%; TDP1 cell noCPT: -19%; KB-3-1 tox: inactive; HT1080 IDH1KD tx: 15%

How did COC(=O)c1ccc(N=Cc2c(C(F)(F)F)[nH][nH]c2=O)cc1 do in these assays?
KB-V1 cytotox: inactive; HT1080-NT tox: inconclusive; TDP1 cell CPT: 14%; TDP1 cell noCPT: -18%; KB-3-1 tox: inactive; HT1080 IDH1KD tx: inconclusive
